This passage reports growth results from PubChem BioAssay (NCI).

The panel holds about 83,000 compounds, 20% with a hit somewhere; the sample as a whole holds those more often.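 Treatment: one concentration, 48 hours, 96-well format. Scoring: percent growth, with anything below 10 considered active.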 Unmarked numbers belong to inactive results. Calls of active or inactive are those of the source.

Some test systems named below: HCT-15 colon; SNB-75 CNS; SNB-19 CNS; U251 CNS; PC-3 prostate; SK-MEL-5 melanoma; UACC-62 melanoma; LOX IMVI melanoma; SK-MEL-28 melanoma; SK-MEL-2 melanoma; EKVX NSCLC; SN12C renal; UO-31 renal; TK-10 renal; ACHN renal; CAKI-1 renal; A498 renal; CCRF-CEM leukemia; MOLT-4 leukemia.
Holding throughout (test): NCI-60 one-dose screen, 48 h (100 = growth as untreated, 0 = no growth, -100 = all killed)
Holding throughout (conditions): 10 µM unless noted

Consider `COc1cc(/C=C\c2cc(OC)c(OC)c(OC)c2)cc(N)c1OC`, for which the growth in the experiment with HCT-15 colon is 70%; with SNB-75 CNS, 78.7%; with SNB-19 CNS it was 88.6%; in the experiment with U251 CNS, 91.2%; in the experiment with PC-3 prostate it was 82.1%; with SK-MEL-5 melanoma, 86.7%. Besides, the growth in the experiment on UACC-62 melanoma was 74.7%; in the experiment with LOX IMVI melanoma, 86.8%; in the experiment with SK-MEL-28 melanoma, 97.6%; in the experiment on SK-MEL-2 melanoma, 74.2%; with EKVX NSCLC it was 94.1%; in the experiment with SN12C renal, 93.4%. For the same molecule, the growth in the experiment on UO-31 renal was 69%; in the experiment with TK-10 renal it was 95.9%; in the experiment with ACHN renal, 105%; in the experiment with CAKI-1 renal it was 56.4%; in the experiment on A498 renal, 76.5%; with CCRF-CEM leukemia, 74%. Besides, the growth with MOLT-4 leukemia is 93.1%.
Turning to `COc1ccc(C(=O)CC#N)cc1`, the growth is 112% with HCT-15 colon; 95.5% with SNB-75 CNS; 103% with SNB-19 CNS; 100% with U251 CNS; 105% in the experiment with PC-3 prostate; 97.9% with SK-MEL-5 melanoma. The growth in the experiment with UACC-62 melanoma was 105%; in the experiment with LOX IMVI melanoma it was 94.7%; with SK-MEL-28 melanoma it was 114%; in the experiment on SK-MEL-2 melanoma, 134%; in the experiment with SN12C renal, 94.1%; in the experiment on UO-31 renal it was 105%. Besides, the growth with TK-10 renal was 137%; in the experiment with ACHN renal, 108%; in the experiment on CAKI-1 renal, 127%; with A498 renal it was 109%.
`C[C@@H](Nc1ncnc2ccc(-c3cnc(N)nc3)cc12)c1ccc(F)cc1`: the growth is 88.6% in the experiment with HCT-15 colon; 69.5% in the experiment on SNB-75 CNS; 76.1% with SNB-19 CNS; 80.9% in the experiment with U251 CNS; 69.1% with PC-3 prostate; 73.2% in the experiment on SK-MEL-5 melanoma. For the same molecule, the growth is 69.2% with UACC-62 melanoma; 78.4% with LOX IMVI melanoma; 92.5% with SK-MEL-28 melanoma; 101% in the experiment on SK-MEL-2 melanoma; 36.7% in the experiment on EKVX NSCLC; 33.9% in the experiment with SN12C renal. Further, the growth in the experiment on UO-31 renal is 35.1%; with TK-10 renal, 21.4%; in the experiment on ACHN renal, 41.5%; with CAKI-1 renal it was 40.6%; in the experiment on A498 renal it was -13.5% (active); in the experiment on CCRF-CEM leukemia, 95.3%.
Regarding `Cc1cc2nc3c4cccc(O)c4n(CCN(C)C)c3nc2cc1C`, the growth was 21.6% with HCT-15 colon; 25.8% with SNB-75 CNS; 38.4% in the experiment with SNB-19 CNS; 35.5% in the experiment with U251 CNS; 35.6% with PC-3 prostate; 39.3% in the experiment on SK-MEL-5 melanoma. For the same molecule, the growth with UACC-62 melanoma was 49.5%; with LOX IMVI melanoma, 8.06% (active); with SK-MEL-28 melanoma, 75.6%; in the experiment on SK-MEL-2 melanoma, 54.2%; with EKVX NSCLC it was 42.2%; in the experiment on SN12C renal, 29.6%. Also, the growth in the experiment with UO-31 renal is 6.09% (active); with TK-10 renal, 72.8%; in the experiment on ACHN renal it was 8.22% (active); with CAKI-1 renal, 13.2%; in the experiment on CCRF-CEM leukemia, 27%; in the experiment on MOLT-4 leukemia it was 6.01% (active).
`CC(C)N1C(=O)S/C(=C2/SC(=O)N(C(C)C)C2=O)C1=O`: the growth with HCT-15 colon was 95.9%; in the experiment on SNB-75 CNS, 64.8%; in the experiment on SNB-19 CNS, 93.3%; in the experiment with U251 CNS, 96.3%; with PC-3 prostate it was 98.2%; in the experiment on SK-MEL-5 melanoma it was 93.9%. In addition, the growth in the experiment with UACC-62 melanoma is 91.6%; in the experiment on LOX IMVI melanoma it was 91.9%; in the experiment on SK-MEL-28 melanoma it was 105%; in the experiment on SK-MEL-2 melanoma, 98.7%; in the experiment with EKVX NSCLC, 85.5%; in the experiment on SN12C renal, 94.8%. The growth in the experiment with UO-31 renal was 87.7%; with TK-10 renal it was 89.9%; in the experiment with ACHN renal it was 102%; in the experiment with CAKI-1 renal it was 98.8%; in the experiment with A498 renal, 89.5%; in the experiment with CCRF-CEM leukemia, 38.9%. Also, in the experiment with MOLT-4 leukemia, the growth is 99.4%.
In the case of `c1ccc2c(-c3c[nH]c4ccccc34)c3c(cc2c1)[nH]c1ccccc13`, the growth with HCT-15 colon was 47%; in the experiment with SNB-75 CNS, 38.4%; in the experiment with SNB-19 CNS, 90.9%; with U251 CNS it was 70.1%; with PC-3 prostate it was 69.9%; in the experiment with SK-MEL-5 melanoma, 67.3%. Also, the growth in the experiment on UACC-62 melanoma is 68.3%; in the experiment on LOX IMVI melanoma, 60.1%; in the experiment with SK-MEL-28 melanoma it was 75.3%; in the experiment on SK-MEL-2 melanoma it was 50.6%; with SN12C renal, 80.8%; in the experiment on UO-31 renal it was 58.3%. The growth with TK-10 renal was 94.1%; with ACHN renal, 62.1%; in the experiment with CAKI-1 renal, 63%; in the experiment with CCRF-CEM leukemia, 43.9%; in the experiment on MOLT-4 leukemia, 38.2%.
On to `C/C(=N\Nc1cc(C)nc2ccc(Br)cc12)c1ccc([N+](=O)[O-])cc1`, for which the growth with HCT-15 colon is 21.7%; with SNB-75 CNS, 105%; in the experiment on SNB-19 CNS, 75.7%; in the experiment with U251 CNS it was 20%; in the experiment with PC-3 prostate, 74.8%; in the experiment on SK-MEL-5 melanoma, 92.3%. The growth was 89.6% in the experiment on UACC-62 melanoma; -29.9% (active) in the experiment on LOX IMVI melanoma; 99.2% with SK-MEL-28 melanoma; 93.1% in the experiment with SK-MEL-2 melanoma; 78.2% with EKVX NSCLC; 60.2% in the experiment with SN12C renal. The growth was 64.4% with UO-31 renal; 115% in the experiment on TK-10 renal; 42.5% in the experiment with ACHN renal; 84.6% in the experiment on CAKI-1 renal; 13.5% in the experiment with CCRF-CEM leukemia; 53.1% with MOLT-4 leukemia.
As for `COc1cc2c(-c3cc4c(cc3CNCCc3ccc5c(c3)OCO5)OCO4)cccc2c(OC)c1O`, the growth in the experiment on HCT-15 colon is 59.4%; with SNB-75 CNS it was 44.9%; in the experiment on SNB-19 CNS it was 87.4%; in the experiment on U251 CNS, 75.1%; in the experiment on PC-3 prostate, 60.9%; in the experiment on SK-MEL-5 melanoma, 78.8%. Further, the growth is 79.1% in the experiment with UACC-62 melanoma; 72.8% in the experiment with LOX IMVI melanoma; 97.6% in the experiment with SK-MEL-28 melanoma; 92.9% in the experiment with SK-MEL-2 melanoma; 78.8% in the experiment on SN12C renal; 45.5% in the experiment with UO-31 renal. Moreover, the growth in the experiment on TK-10 renal is 102%; in the experiment with ACHN renal it was 79.2%; with CAKI-1 renal, 54.9%; with CCRF-CEM leukemia, 79.5%; in the experiment on MOLT-4 leukemia, 56.5%.
